{
  "source": "the supplement of paper PMC9023506",
  "note": "Where a name gives a salt, the structure may show the parent alone.",
  "data": [
    {"tested_on": "Danio rerio larvae (5 dpf)", "assay": "excitability to 1-s acoustic pulses, difference vs DMSO (percentage points (treated minus DMSO)); higher = more of the behaviour than the DMSO vehicle control", "settings": "10 µM; exposure time: 3 h pre-incubation + 3 h imaging", "experimental": "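5-dpf wild-type zebrafish larvae were imaged in 96-well plates. They were treated with 190 Tocris FDA-approved drugs at 10 µM (1 µl/ml DMSO) for 3 h before and 3 h during imaging at 28.5 °C, 48 larvae per drug. Automated image analysis gave % time moving and optomotor responses. Values are drug group mean minus DMSO vehicle mean (n=844), in percentage points, for 10 behaviours.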", "values": [
      {"smiles": "Cc1cccc(CN2CCN(C(c3ccccc3)c3ccc(Cl)cc3)CC2)c1", "note": "(stereo not given) [Meclizine dihydrochloride]", "excitability to 1-s acoustic pulses": 9.5},
      {"smiles": "CN(CCOc1ccc(NS(C)(=O)=O)cc1)CCc1ccc(NS(C)(=O)=O)cc1", "note": "[Dofetilide]", "excitability to 1-s acoustic pulses": 4.42},
      {"smiles": "O=C1CCc2cc(OCCCCc3nnnn3C3CCCCC3)ccc2N1", "note": "[Cilostazol]", "excitability to 1-s acoustic pulses": 6.57},
      {"smiles": "OCCOCCN1CCN(C2=Nc3ccccc3Sc3ccccc32)CC1", "note": "[Quetiapine hemifumarate]", "excitability to 1-s acoustic pulses": 9.86},
      {"smiles": "Nc1ncn([C@@H]2O[C@H](CO)[C@@H](O)[C@H]2O)c(=O)n1", "note": "[5-Azacytidine]", "excitability to 1-s acoustic pulses": -3.59},
      {"smiles": "CC/C(=C(\\c1ccccc1)c1ccc(OCCN(C)C)cc1)c1ccccc1", "note": "[Tamoxifen citrate]", "excitability to 1-s acoustic pulses": 4.58},
      {"smiles": "CC1(C)O[C@@H]2[C@@H](CO[C@@]3(COS(N)(=O)=O)OC(C)(C)O[C@@H]23)O1", "note": "[Topiramate]", "excitability to 1-s acoustic pulses": 4.36},
      {"smiles": "CNC(=O)c1ccccc1Sc1ccc2c(/C=C/c3ccccn3)n[nH]c2c1", "note": "[Axitinib]", "excitability to 1-s acoustic pulses": 1.46},
      {"smiles": "COc1ccc(C[C@@H](C)NC[C@H](O)c2ccc(O)c(NC=O)c2)cc1", "note": "[Arformoterol tartrate]", "excitability to 1-s acoustic pulses": 5.34},
      {"smiles": "CS(=O)(=O)CCNCc1ccc(-c2ccc3ncnc(Nc4ccc(OCc5cccc(F)c5)c(Cl)c4)c3c2)o1", "note": "[Lapatinib]", "excitability to 1-s acoustic pulses": 14.5},
      {"smiles": "COCCc1ccc(OCC(O)CNC(C)C)cc1", "note": "(stereo not given) [Metoprolol tartrate]", "excitability to 1-s acoustic pulses": -8.67},
      {"smiles": "CC[C@H]1OC(=O)[C@H](C)[C@@H](O[C@H]2C[C@@](C)(OC)[C@@H](O)[C@H](C)O2)[C@H](C)[C@@H](O[C@@H]2O[C@H](C)C[C@H](N(C)C)[C@H]2O)[C@](C)(O)C[C@@H](C)CN(C)[C@H](C)[C@@H](O)[C@]1(C)O", "note": "[Azithromycin]", "excitability to 1-s acoustic pulses": 13},
      {"smiles": "NC(=O)c1ncn([C@@H]2O[C@H](CO)[C@@H](O)[C@H]2O)n1", "note": "[Ribavirin]", "excitability to 1-s acoustic pulses": -0.206},
      {"smiles": "CN[C@H]1CC[C@@H](c2ccc(Cl)c(Cl)c2)c2ccccc21", "note": "[Sertraline hydrochloride]", "excitability to 1-s acoustic pulses": 8.5},
      {"smiles": "CCCc1nc(C(C)(C)O)c(C(=O)O)n1Cc1ccc(-c2ccccc2-c2nnn[nH]2)cc1", "note": "[Olmesartan]", "excitability to 1-s acoustic pulses": -0.185},
      {"smiles": "CCCc1nc2c(C)cc(-c3nc4ccccc4n3C)cc2n1Cc1ccc(-c2ccccc2C(=O)O)cc1", "note": "[Telmisartan]", "excitability to 1-s acoustic pulses": 12.8},
      {"smiles": "Cc1cn([C@H]2C=C[C@@H](CO)O2)c(=O)[nH]c1=O", "note": "[Stavudine]", "excitability to 1-s acoustic pulses": 3.23},
      {"smiles": "O=C(O[C@@H]1C[C@@H]2C[C@H]3C[C@H](C1)N2CC3=O)c1c[nH]c2ccccc12", "note": "[Dolasetron mesylate]", "excitability to 1-s acoustic pulses": 9.61},
      {"smiles": "CCOc1nc2cccc(C(=O)O)c2n1Cc1ccc(-c2ccccc2-c2noc(=O)[nH]2)cc1", "note": "[Azilsartan]", "excitability to 1-s acoustic pulses": -0.616},
      {"smiles": "CC(C)(C)NC(=O)[C@@H]1C[C@@H]2CCCC[C@@H]2CN1C[C@@H](O)[C@H](Cc1ccccc1)NC(=O)[C@H](CC(N)=O)NC(=O)c1ccc2ccccc2n1", "note": "[Saquinavir mesylate]", "excitability to 1-s acoustic pulses": 9.21},
      {"smiles": "CC(C)[C@H]1CC[C@H](C(=O)N[C@H](Cc2ccccc2)C(=O)O)CC1", "note": "[Nateglinide]", "excitability to 1-s acoustic pulses": 1.64},
      {"smiles": "CN/C(=N\\CCSCc1nc[nH]c1C)NC#N", "note": "[Cimetidine]", "excitability to 1-s acoustic pulses": -2.12},
      {"smiles": "NC(=O)N1c2ccccc2C=Cc2ccccc21", "note": "[Carbamazepine]", "excitability to 1-s acoustic pulses": -0.497},
      {"smiles": "CCCN(CCC)S(=O)(=O)c1ccc(C(=O)O)cc1", "note": "[Probenecid]", "excitability to 1-s acoustic pulses": 4.8},
      {"smiles": "CCCCCCCN(CC)CCCC(O)c1ccc(NS(C)(=O)=O)cc1", "note": "(stereo not given) [Ibutilide hemifumarate]", "excitability to 1-s acoustic pulses": 12.9},
      {"smiles": "CC(C)OC(=O)C(C)(C)Oc1ccc(C(=O)c2ccc(Cl)cc2)cc1", "note": "[Fenofibrate]", "excitability to 1-s acoustic pulses": 4.84},
      {"smiles": "Cc1nnc(C(C)C)n1C1C[C@H]2CC[C@@H](C1)N2CC[C@H](NC(=O)C1CCC(F)(F)CC1)c1ccccc1", "note": "(stereo in doubt) [Maraviroc]", "excitability to 1-s acoustic pulses": 8.65},
      {"smiles": "CC(=O)NC[C@H]1CN(c2ccc(N3CCOCC3)c(F)c2)C(=O)O1", "note": "[Linezolid]", "excitability to 1-s acoustic pulses": 7.52},
      {"smiles": "COc1ccc([C@@H]2Sc3ccccc3N(CCN(C)C)C(=O)[C@@H]2OC(C)=O)cc1", "note": "[Diltiazem hydrochloride]", "excitability to 1-s acoustic pulses": 1.38},
      {"smiles": "CN(C)CCC[C@@]1(c2ccc(F)cc2)OCc2cc(C#N)ccc21", "note": "[Escitalopram oxalate]", "excitability to 1-s acoustic pulses": 14.4},
      {"smiles": "OC(CNCC(O)C1CCc2cc(F)ccc2O1)C1CCc2cc(F)ccc2O1", "note": "(stereo not given) [Nebivolol hydrochloride]", "excitability to 1-s acoustic pulses": 15.9},
      {"smiles": "C/C(O)=C(\\C#N)C(=O)Nc1ccc(C(F)(F)F)cc1", "note": "[Teriflunomide]", "excitability to 1-s acoustic pulses": 10.6},
      {"smiles": "CC(C)N(CCCCOCC(=O)NS(C)(=O)=O)c1cnc(-c2ccccc2)c(-c2ccccc2)n1", "note": "[Selexipag]", "excitability to 1-s acoustic pulses": 5.77},
      {"smiles": "CCOC(=O)c1ncn2c1CN(C)C(=O)c1cc(F)ccc1-2", "note": "[Flumazenil]", "excitability to 1-s acoustic pulses": 2.56},
      {"smiles": "COc1ccc(-c2ccc3cc(C(=O)O)ccc3c2)cc1C12CC3CC(CC(C3)C1)C2", "note": "[Adapalene]", "excitability to 1-s acoustic pulses": -0.119},
      {"smiles": "Cc1c(-c2ccc(O)cc2)n(Cc2ccc(OCCN3CCCCCC3)cc2)c2ccc(O)cc12", "note": "[Bazedoxifene acetate]", "excitability to 1-s acoustic pulses": 16},
      {"smiles": "Cc1nc(-c2ccc(OCC(C)C)c(C#N)c2)sc1C(=O)O", "note": "[Febuxostat]", "excitability to 1-s acoustic pulses": -0.372},
      {"smiles": "CC(C)CN(C[C@@H](O)[C@H](Cc1ccccc1)NC(=O)O[C@H]1CO[C@H]2OCC[C@H]21)S(=O)(=O)c1ccc(N)cc1", "note": "[Darunavir]", "excitability to 1-s acoustic pulses": -1.74},
      {"smiles": "CCCCC1=NC2(CCCC2)C(=O)N1Cc1ccc(-c2ccccc2-c2nnn[nH]2)cc1", "note": "[Irbesartan]", "excitability to 1-s acoustic pulses": -3.79},
      {"smiles": "CO[C@H]1/C=C/O[C@@]2(C)Oc3c(C)c(O)c4c(O)c(c5c(nc6cc(C)ccn65)c4c3C2=O)NC(=O)/C(C)=C\\C=C\\[C@H](C)[C@H](O)[C@@H](C)[C@@H](O)[C@@H](C)[C@H](OC(C)=O)[C@@H]1C", "note": "[Rifaximin]", "excitability to 1-s acoustic pulses": 4.07}
    ]}
  ]
}
